T cruzi growth-1 – blocks T. cruzi growth in NIH3T3 culture; T. cruzi beta-gal in NIH3T3, GalScreen luminescence, 90 h; AID 624255; 5.9% of 77,000 active; inhibition, % at 8.34 µM;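 active means mean inhibition above about 93%, with at least 55% of replicates each passing it, limit read from the data, passing the limit was not always enough; inconclusive means only one of those two conditions holds; inactive means neither condition holds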
C diff growth – inhibitors of Clostridium difficile growth; Clostridium difficile clinical isolate growth, OD600, 24 h; active compounds read low; 0.25% of 86,000 active; growth activity, negative = inhibition, % at 16 µg/mL (by protocol);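 active means mean growth activity at or below -80% and every replicate also at or below -80%; inconclusive means mean at or below -80% but some replicate above -80%; inactive means mean growth activity above -80%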
Pf Dd2 inh – inhibitors of Plasmodium falciparum Dd2 growth; P. falciparum Dd2 growth, SYBR Green, 72 h; active compounds read low; AID 1159554; activity change, % at 10 µM; 2.3% of 94,000 active; in the data active means activity change below about -80%; inconclusive means no clear call, values can overlap the other calls
T cruzi growth-2 – inhibitors of T. cruzi proliferation; shares compounds with T cruzi growth-1; 72% of 5,600 active; inhibition, % at 8.35 µM; AID 651739; T. cruzi beta-gal in NIH3T3, GalScreen luminescence, 90 h;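 active means mean replicate inhibition above about 95% and at least 55% of replicates individually reaching it, limit read from the data; inconclusive means only one of the two criteria is met; inactive means neither criterion is met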
T cruzi growth-3 – blocks T. cruzi growth in NIH3T3 host cells; shares compounds with T cruzi growth-1; T. cruzi beta-gal in NIH3T3, GalScreen luminescence, 90 h; inhibition, % at 2.09 µM; 21% of 5,600 active;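 active means mean inhibition above about 95%, with at least 55% of replicates also reaching it, limit read from the data; inconclusive means meets just one of the two conditions; inactive means meets neither condition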
3T3 cytotox – NIH/3T3 (mouse) viability loss. shares compounds with T cruzi growth-1. NIH/3T3 viability, CellTiter-Glo ATP luminescence, 90 h. cytotoxicity (signal decrease), % at 8.35 µM. 14% of 5,600 active. AID 651742;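 active means mean signal decrease across replicates above about 35% based on untreated-well scatter, with enough replicates individually passing, limit read from the data; inconclusive means no rule stated though some were filed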
3T3 cytotox 2 – cytotoxicity in mouse NIH/3T3 fibroblasts; shares compounds with T cruzi growth-1; NIH/3T3 viability, CellTiter-Glo ATP luminescence, 90 h; inhibition, % at 24.9 µM; 56% of 5,600 active; AID 651744;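 active means mean loss of cell viability signal at or above a set limit, and enough replicates individually reaching it; inconclusive means meets only the mean limit or only the replicate share; inactive means meets neither condition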
Each line names hits and unclear results; the compound was inactive in the other large screens (follow-up assays come after a bar, where shown); ! = not confirmed by another sample. Only some compounds are listed: those with a hit (about 6.7% of all), similar ones and a draw of the others.

C/C=C/c1ccc([C@H]2[C@@H](CO)N(S(C)(=O)=O)C23CN(C(=O)CC)C3)cc1	none (no result: T cruzi growth-1)
OC[C@@H]1[C@H](c2ccc(C#Cc3ccccc3F)cc2)[C@@H]2CN(CC3CCOCC3)CCCCN12	T cruzi growth-1 105 | T cruzi growth-2 114 | T cruzi growth-3 inactive | 3T3 cytotox inconclusive | 3T3 cytotox 2 105
CC(C)CC#Cc1ccc2c(c1)O[C@@H](CN(C)C(=O)Cc1ccccn1)[C@H](C)CN([C@H](C)CO)S2(=O)=O	none
COc1ccc(S(=O)(=O)N(C)C[C@H]2Oc3ccc(NC(=O)NC4CCCCC4)cc3C(=O)N([C@@H](C)CO)C[C@@H]2C)cc1	none
N#Cc1cccc(-c2ccc3c(c2)[C@H]2[C@H](CCN2C(=O)c2ccc4c(c2)OCO4)[C@@H](CO)N3)c1	T cruzi growth-1 97 | T cruzi growth-2 103 | T cruzi growth-3 100 | 3T3 cytotox inactive | 3T3 cytotox 2 37
C[C@@H]1CN([C@@H](C)CO)C(=O)c2ccccc2-c2ccccc2CO[C@@H]1CN(C)S(=O)(=O)c1cccs1	T cruzi growth-1 115 | T cruzi growth-2 inactive | T cruzi growth-3 inactive | 3T3 cytotox inactive | 3T3 cytotox 2 inconclusive
COc1ccc(CN(C)C[C@@H]2OCCCC[C@H](C)Oc3ccc(NC(=O)NC4CCCCC4)cc3C(=O)N([C@@H](C)CO)C[C@@H]2C)cc1	none
C[C@H](O)C#Cc1ccc2c(c1)O[C@H](CN(C)Cc1ccc(-c3ccccc3)cc1)[C@@H](C)CN([C@@H](C)CO)S2(=O)=O	none
Cc1ccccc1S(=O)(=O)N1CC[C@@H]2[C@@H](CO)N(C)c3ccc(Br)cc3[C@@H]21	T cruzi growth-1 inconclusive | T cruzi growth-2 100 | T cruzi growth-3 inactive | 3T3 cytotox inactive | 3T3 cytotox 2 106
COc1cccc(S(=O)(=O)N(C)C[C@H]2OCc3cn(nn3)CCCC(=O)N([C@@H](C)CO)C[C@@H]2C)c1	T cruzi growth-1 116! | T cruzi growth-2 inactive | T cruzi growth-3 inactive | 3T3 cytotox inactive | 3T3 cytotox 2 inactive
Cc1ccc(S(=O)(=O)Nc2ccc3c(c2)C(=O)N([C@@H](C)CO)C[C@@H](C)[C@@H](CN(C)C(=O)Nc2ccc(C(F)(F)F)cc2)OCCCC[C@@H](C)O3)cc1	T cruzi growth-1 98 | T cruzi growth-2 104 | T cruzi growth-3 112 | 3T3 cytotox inactive | 3T3 cytotox 2 inactive
CN1C(=O)c2cc(NC(=O)C3CCOCC3)ccc2OC[C@@H]2O[C@@H](CC(=O)O)CC[C@H]21	none
Cc1ccc(-c2ccc3c(c2)O[C@@H](CN(C)C(=O)Nc2ccc(F)cc2)[C@@H](C)CN([C@H](C)CO)S3(=O)=O)cc1	T cruzi growth-1 122 | T cruzi growth-2 108 | T cruzi growth-3 inactive | 3T3 cytotox 55 | 3T3 cytotox 2 45
C[C@@H]1CN([C@H](C)CO)C(=O)c2cc(-c3ccc(C#N)cc3)cnc2O[C@@H]1CN(C)Cc1ccccn1	none
CC(C)NC(=O)N1[C@H](C#N)[C@@H](c2ccccc2-c2ccc(F)cc2)[C@@H]1CO	none (no result: T cruzi growth-1)
O=C(NC1CCCC1)N1CCCCN2[C@H](CO)[C@@H](c3ccc(/C=C/c4ccccc4)cc3)[C@@H]2C1	T cruzi growth-1 107 | T cruzi growth-2 100 | T cruzi growth-3 101 | 3T3 cytotox inactive | 3T3 cytotox 2 104
O=C(C[C@@H]1CC[C@@H](NS(=O)(=O)c2ccc(F)cc2)[C@H](CO)O1)NCc1ccccc1F	none (no result: T cruzi growth-1)
C[C@H](CO)N1C[C@H](C)[C@H](CN(C)C(=O)NC2CCCCC2)OCCCC[C@H](C)Oc2ccc(NC(=O)Nc3ccc(C(F)(F)F)cc3)cc2C1=O	none
O=C(c1cnccn1)N1CC[C@@H]2[C@@H](CO)Nc3ccc(-c4ccccc4F)cc3[C@@H]21	none
COc1ccc(CN(C)C[C@@H]2Oc3ccc(N(C)C)cc3CC(=O)N([C@H](C)CO)C[C@H]2C)cc1	none (no result: T cruzi growth-1)
COc1ccccc1C#Cc1ccc([C@@H]2[C@H]3CN(CCC(F)(F)F)CCCCN3[C@H]2CO)cc1	T cruzi growth-1 98 | T cruzi growth-2 97 | T cruzi growth-3 101 | 3T3 cytotox 61 | 3T3 cytotox 2 107
C[C@@H]1CN([C@@H](C)CO)C(=O)c2cc(NC(=O)Cc3ccccc3)ccc2O[C@H]1CN(C)Cc1ccc(-c2ccccc2)cc1	none
COc1ccc(NC(=O)Nc2ccc3c(c2)C(=O)N([C@@H](C)CO)C[C@@H](C)[C@@H](CN(C)S(=O)(=O)c2ccc(OC)cc2)OCCCC[C@@H](C)O3)cc1	none
C[C@H]1CN([C@@H](C)CO)S(=O)(=O)c2ccc(C3=CCCCC3)cc2O[C@@H]1CN(C)Cc1ccncc1	T cruzi growth-1 121 | T cruzi growth-2 96 | T cruzi growth-3 97 | 3T3 cytotox 53 | 3T3 cytotox 2 102
CN1c2ccc(C3=CCCCC3)cc2[C@H]2[C@H](CCN2C(=O)C2CCC2)[C@@H]1CO	none (no result: T cruzi growth-1)
C[C@H]1CCCCO[C@@H](CN(C)C(=O)Nc2ccc(C(F)(F)F)cc2)[C@@H](C)CN([C@@H](C)CO)C(=O)c2cc(NC(=O)NC3CCCCC3)ccc2O1	T cruzi growth-1 123 | T cruzi growth-2 101 | T cruzi growth-3 113 | 3T3 cytotox inactive | 3T3 cytotox 2 inactive
CCc1cnc(N2[C@@H](C#N)[C@H](c3ccc(C4=CCCCC4)cc3)[C@@H]2CO)s1	none
O=C(C1CCCCC1)N1C[C@@H]2[C@H](c3ccccc31)[C@@H](CO)N2C(=O)c1ccccc1	none
O=C(C[C@@H]1CC[C@H]2[C@@H](COC[C@H](O)CN2Cc2cccc(F)c2)O1)NCCc1ccncc1	none (no result: C diff growth)
C[C@@H]1CN([C@H](C)CO)C(=O)CCCn2nncc2CO[C@@H]1CN(C)Cc1ccc2cccnc2c1	none (no result: C diff growth)
